A selection: hits, their analogues and other compounds. The true share with any hit is near 0.91%.
LNCaP diff act = LNCaP prostate cell differentiation activation; flow cytometry side scatter, 4 d; side scatter shift, % at 10 µM; actives 0.56% (n = 24,000);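 active means side scatter shift above 30%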;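 further: androgen-responsive LNCaP prostate cancer cells in charcoal-stripped serum medium; higher shift means more granular cells and more differentiation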
S aureus QS inh = blocks AIP-induced quorum sensing reporter in S. aureus. S. aureus RN6390 RNAIII-GFP reporter, flow cytometry 3 h. inhibition, % at 2 µM. actives 0.3% (n = 24,000);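 active means share of bacteria positive for the green fluorescent reporter and its mean brightness both inhibited by 50% or more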
Each line names hits and unclear results; the compound was inactive in the other large screens.

CCCNS(=O)(=O)c1ccc(OCC(=O)N2CCN(Cc3ccccc3)CC2)cc1	none
O=C(COc1ccc2ccccc2c1)N1CCN(C2CCN(Cc3ccccc3)CC2)CC1	LNCaP diff act 46
N=C(N)c1c(O)n(C2CCCCC2)c(=O)n(C2CCCCC2)c1=O	none

From PubChem BioAssay
